Screening data as filed in PubChem BioAssay.
3T3 cytotox – kills NIH 3T3 cells; NIH 3T3 viability, CellTiter-Glo ATP luminescence, 48-72 h; 4.3% of 94,000 active; Potency, µM (series often up to 96.7 µM), without a hit: at the top dose activity change, negative = cytotoxicity, usual class: inhibitors; note: % is set by controls: 0 for no effect and ±100 for the full control effect; nearly all actives have a fitted effect of over 55% in size
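Cytotoxicity was measured by CellTiter-Glo ATP luminescence after 48 or 72 h compound exposure at 37 °C. Mouse NIH 3T3 fibroblasts were seeded at 400 cells/well and dosed by 23 nL pin transfer.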
NPR1 antag – human Npr1 receptor antagonism; AID 1347048; HEK293 hNpr1 GloSensor cGMP, ANP-stimulated luminescence; 1.6% of 76,000 active; Potency, µM (doses to about 46.3 µM), inactives show at the top dose activity change, negative = inhibition, hits mostly inhibitors; P16066; calls by dose curve; note: % is set by controls: 0 for no effect and ±100 for the full control effect; nearly all actives have a fitted effect of over 60% in size
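HEK293 cells stably expressing human Npr1 and cGMP GloSensor pGS-40F, loaded 2 h with 2% GloSensor reagent, given compound 30 min at room temperature. Luminescence read before and 20 min after 0.1 nM hNppA.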
HEK293 tox – cytotoxic compounds in HEK 293 cells. HEK 293 viability, ATP luminescence (CellTiter-Glo), 48-72 h. Potency, µM (highest dose often 115 µM), for inactives: top-dose activity change, negative = cytotoxicity, actives largely listed as inhibitors. 6.6% of 94,000 active. AID 1345083; note: % is set by controls: 0 for no effect and ±100 for the full control effect; nearly all actives have a fitted effect of over 60% in size
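250 HEK 293 cells/well; compound by pintool; incubated 48 or 72 hr at 37 degree Celsius; CellTiter-Glo added, 10 min RT, luminescence imaged.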
FLuc inh-1 – blocks purified firefly luciferase enzyme activity. 2.5% of 76,000 active. Potency, µM (top dose mostly 115 µM), usual class: inhibitors. purified P. pyralis luciferase, luminescence, biochemical; note: % is set by controls: 0 for no effect and ±100 for the full control effect; nearly all actives have a fitted effect of over 65% in size
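Purified 10nM P. pyralis luciferase with 10uM D-luciferin and 10uM ATP in 50mM Tris acetate pH 7.5, 10mM Mg acetate, 0.01% Tween-20, 0.05% BSA. qHTS titration; luminescence read by CCD imager.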
GPT2 inh – blocks human glutamate pyruvate transaminase 2 | AID 1671188 | 0.25% of 100,000 active | Recombinant GPT2, coupled pyruvate oxidase/HRP Amplex Red fluorescence | Q8TD30 | Potency, µM (highest dose often 57.7 µM), inactives show at the highest dose activity change, negative = inhibition, actives largely listed as inhibitors; note: % is set by controls: 0 for no effect and ±100 for the full control effect; nearly all actives have a fitted effect of over 60% in size
Target sequence (Q8TD30 whole entry, looked up): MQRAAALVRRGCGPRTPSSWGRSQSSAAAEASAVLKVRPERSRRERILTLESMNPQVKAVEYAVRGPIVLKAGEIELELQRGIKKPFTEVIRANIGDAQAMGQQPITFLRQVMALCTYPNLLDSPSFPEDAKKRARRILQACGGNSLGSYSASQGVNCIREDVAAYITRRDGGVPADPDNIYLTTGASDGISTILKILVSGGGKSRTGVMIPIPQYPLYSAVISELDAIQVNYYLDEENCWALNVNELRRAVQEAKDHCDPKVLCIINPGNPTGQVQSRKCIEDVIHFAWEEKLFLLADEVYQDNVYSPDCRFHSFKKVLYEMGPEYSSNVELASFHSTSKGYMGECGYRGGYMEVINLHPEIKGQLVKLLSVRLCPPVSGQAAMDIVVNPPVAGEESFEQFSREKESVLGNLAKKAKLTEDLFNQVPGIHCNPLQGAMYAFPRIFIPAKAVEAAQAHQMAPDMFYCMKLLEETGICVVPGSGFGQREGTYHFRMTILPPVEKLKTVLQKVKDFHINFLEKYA
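GPT2 10ng/uL, a-KG 250uM, L-Ala 2mM, HEPES pH7.5 + 0.0001% Tween; 30 min RT. Then Amplex mix (PO/HRP/ThPP), 30 min RT dark, fluorescence. AOA 50uM used as positive control.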
FLuc SDR -ATP – stabilizes firefly luciferase without ATP | shares compounds with FLuc inh-1 | Purified FLuc-C-HiBiT, Nano-Glo HiBiT luminescence, no ATP | Potency, µM (highest dose often 32.7 µM), inactives show at the top dose activation (signal gain), actives largely listed as activators | 7.8% of 1,300 active; note: nearly all actives have a fitted effect of over 55% in size
FLuc SDR ATP – stabilizes firefly luciferase with ATP present. shares compounds with FLuc inh-1. 8.7% of 1,300 active. purified FLuc-C-HiBiT + ATP, HiBiT complementation luminescence. Potency, µM (titrated, usually from 32.7 µM), without a hit: at the highest dose activation (gain of signal), actives largely listed as activators;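 note: signal reports ligand binding via conformational change of the enzyme rather than luciferase catalysis; % of control where 0% means no effect; nearly all actives have a fitted effect of over 55% in size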
FLuc inh-2 – blocks firefly luciferase enzymatic activity; shares compounds with FLuc inh-1; purified FLuc-C-HiBiT enzyme, luciferin luminescence; Potency, µM (highest dose often 32.7 µM), inactives show at the highest dose activity change, negative = inhibition, actives largely listed as inhibitors; 42% of 1,300 active; AID 1963320; note: % is set by controls: 0 for no effect and ±100 for the full control effect; nearly all actives have a fitted effect of over 70% in size
The depositor's hits bear a star; i = inactive; u = inconclusive; x = no result given; [ ] = another dose, or the depositor's remark. Shown are actives, neighbours in structure and some others; about 10% of the full set was active somewhere. Unless noted, calls come from the whole dose curve; as a rule, active = well fitted curve in the direction sought with a large enough effect; inconclusive = small, poorly fitted or top-dose-only effect, or another doubt; inactive = no such curve, though single readings can be large; an effect the other way counts as inactive or inconclusive. Potency is the fitted concentration of half-maximal effect.

SMILES	3T3 cytotox	NPR1 antag	HEK293 tox	FLuc inh-1	GPT2 inh	FLuc SDR -ATP	FLuc SDR ATP	FLuc inh-2
CCN1CCN(C(=O)CNC(=O)c2cccc(-c3ccsc3)c2)CC1	-19%	x	-27%	x	-21%	x	x	x
O=C(Cc1cccnc1)N1CCc2c(nc3cc(-c4ccccc4)[nH]n3c2=O)C1	i	-10%	7%	u	-2%	x	x	x
O=C(NCc1ccc(F)cc1)C1CCCN1C(=O)c1cccc(-c2ccccn2)c1 (stereo not drawn)	-21%	x	-24%	x	i	x	x	x
CC(=O)NC1(C)CN(Cc2ccc(-c3ccccc3OCc3ccccc3)s2)C1	28µM*	u	40µM*	7.1µM*	-4%[88.5 µM]	13%[49.3 µM]	10%[49.3 µM]	u
CC(=O)c1ccc(NC(=O)N2Cc3[nH]cnc3C[C@H]2c2nc(-c3ccccc3)no2)cc1	-6%[138 µM]	-2%[70.6 µM]	0%[172 µM]	i	i	x	x	x
CCN1C(=O)C2(CCN(S(=O)(=O)c3ccc(F)c(C)c3)CC2)c2ccccc21	-13%	4%	u	i	i	x	x	x
Cc1nc2ccc(-c3nc(C4CCOC4)no3)cc2s1 (stereo not drawn)	u	u	u	2µM*	u	25%	u	11µM*
CNC(=O)c1cccc(-c2cnc(NC(=O)Cc3ccccc3)c3c2CCO3)c1	u	8.9µM*	u	0.45µM*	-5%[88.5 µM]	11µM*	u	3.2µM*
COc1ccc(-c2cc(N3CCCC(NC(=O)c4cccc5[nH]ccc45)C3)n[nH]2)cc1 (stereo not drawn)	35µM*	-25%	45µM*	14µM*	u	14%	7%	u
COc1ccc(Nc2nc(-c3cccc(OC)c3)no2)cc1	-64%	u	u	2.5µM*	-7%	21%	16%	7.9µM*
COc1ccc(-c2nc(-c3ccc(C(=O)O)cc3)no2)cc1	x	x	x	x	x	12µM*	0.11µM*	0.11µM*
CN1CCC(NC[C@H]2O[C@H](Cc3cc(-c4ccccc4)on3)CC[C@@H]2O)CC1	u	-20%[70.6 µM]	u	i	-7%[88.5 µM]	x	x	x
Brc1ccc(-c2nc(-c3ccccn3)no2)o1	x	x	x	x	x	u	u	1.2µM*
COc1cc2c(Nc3cc(F)c(Cl)c(Cl)c3)ncnc2cc1OCC1CCCN(C)CCC1	x	x	x	x	-10%	x	x	x
Cn1cccc1-c1noc(C2CCN(Cc3nc(-c4ccc(F)cc4)no3)CC2)n1	u	x	u	x	1%	x	x	x
Cc1ccc(C(=O)NC2CCCN(Cc3cccc(-c4ccc(C)c(Cl)c4)c3)C2)cc1 (stereo not drawn)	0%	x	i	x	-9%	x	x	x
Cc1noc(C)c1-c1cc2cc(CN(C)C)oc2c(N2CCOCC2)n1	u	-4%[70.6 µM]	u	i	-4%[88.5 µM]	x	x	x
O=S(=O)(CCNc1cc(C2CC(O)C2)ncn1)c1ccc(F)cc1 (stereo not drawn)	5%	-3%	i	i	-9%	x	x	x
CC(=O)N[C@@H]1C=C[C@@H](c2c(C)nn(-c3ccc(C(C)(C)C)cc3)c2C)C1	50µM*	u	u	14µM*	-7%[88.5 µM]	17%[49.3 µM]	18%[49.3 µM]	u
Cc1noc(C)c1CN1CCc2nc(C(=O)Nc3ccccc3)oc2CC1	u	18µM*	u	11µM*	i	20%[49.3 µM]	16%[49.3 µM]	-15%[49.3 µM]
CCOC(=O)N1CCc2c(sc(NCc3ccc(OCC)cc3)c2C(=O)Nc2ccc(OC)cc2OC)C1	x	x	x	x	x	13%	u	3.9µM*
Cc1noc(-c2cn(C3CCN(C(=O)c4ccc5[nH]ccc5c4)CC3)nn2)n1	-24%	0%	-2%	i	i	x	x	x
COCCN1C(=O)CCc2cc(NC(=O)c3ccc(Cl)s3)ccc21	u	-9%	u	u	-7%	x	x	x
CN(C)CCNC(=O)c1cccc2c1CCN2C(=O)Nc1ccccc1	-4%	u	u	3.5µM*	i	17%	1.1µM*	0.7µM*
Cc1ccc(S(=O)(=O)N[C@H]2CO[C@H]3[C@@H]2OC[C@@H]3n2nnnc2Oc2ccc(-n3ccnc3)cc2)cc1	u	-24%	u	i	3%	x	x	x
SMILES	3T3 cytotox	NPR1 antag	HEK293 tox	FLuc inh-1	GPT2 inh	FLuc SDR -ATP	FLuc SDR ATP	FLuc inh-2
CC(C)NC(=O)c1nc(-c2ccc(F)cc2)c2ccccn12	u	4%[70.6 µM]	u	i	i	x	x	x
COc1ccccc1C(=O)N1CCN(c2ccnc3ccnn23)CC1	u	x	u	x	i	x	x	x
Cc1nn(-c2ccccc2)c2c1C(C1CC1)N(C1CN(C(=O)c3cccc(Cl)c3)C1)C2=O (stereo not drawn)	-28%	x	-23%	x	x	x	x	x
O=C(Nc1cccnc1)c1nc2c(o1)CCN(Cc1cccc(O)c1)CC2	-16%[138 µM]	u	u	4µM*	2%[88.5 µM]	21%[49.3 µM]	16%[49.3 µM]	u
COC[C@H]1C[C@@H](NC(=O)c2nc3ccccc3s2)[C@H](O)[C@@H]1O	-7%[138 µM]	-9%[70.6 µM]	-5%[172 µM]	i	i	x	x	x
CC(C)(O)CCc1cccc(C(=O)N2CCC(Nc3ncccn3)CC2)c1	-27%	-8%	u	i	0%	x	x	x
CC1CCCN(c2ncnc3c2cnn3-c2ccccc2)C1 (stereo not drawn)	x	x	x	x	x	2.5µM*	u	0.44µM*
C=CCCC(=O)N1CCOc2c(O)cc(-c3nc4ccccc4s3)cc2C1	u	-26%	50µM*	u	-2%	12%	9%	-17%
COc1cccc(NC(=O)CCc2nc(-c3ccc(C(C)(C)C)cc3)no2)c1	x	x	x	x	x	20%	16%	7µM*
C=CCOC(=O)C1=C(C)N=C2SC=C(CC(=O)NCC3CC3)N2C1c1cccc(OC)c1OC (stereo not drawn)	-22%	-18%	u	i	i	x	x	x
CN(CCc1ccncc1)C(=O)CCc1ccnc(N2CCOCC2)c1	0%	4%	-22%	i	i	x	x	x
CC1(c2ccccc2)N(Cc2ccccc2)C(=O)OC12CCN(C(=O)c1ccc(F)cc1)CC2 (stereo not drawn)	u	1%	u	i	-9%	x	x	x
Cc1ccc2nc(-c3ccc(NC(=O)c4ccccc4S(C)(=O)=O)cc3)sc2c1	x	x	x	x	x	13%	13%	u
C=CCN1C[C@@H]2C[C@@H](C(=O)NC)N(C(=O)CCCCC)c3cccc(c32)[S+]1(=O)[O-]	u	x	-3%[57.5 µM]	x	i	x	x	x
Cn1ncc(N2CCOC(CCNc3nc4ccccc4s3)C2)cc1=O (stereo not drawn)	u	0%	u	i	0%	x	x	x
COc1ccc(C(=O)NCC2Cc3cc(C)cc(-c4nc5ccccc5s4)c3O2)c(OC)c1OC (stereo not drawn)	x	x	x	x	x	15%	11%	1%
